{"source": "PubChem BioAssay AID1159580", "about": "(chemical genetic matrix, 2015)", "experiment": "chemical genetic growth profiling, strain panel (AID 1159580);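 also: tested at 20 µM; growth read once vehicle control cultures reached saturation at 30 °C; 1 = growth at the plate median or of vehicle wells; lower values mean less growth of the strain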", "settings": "S. cerevisiae deletion strains, growth OD", "key": {"[1]": {"settings": "locus YHR030C, strain SLT2, hits give low values"}, "[2]": {"settings": "locus YHR079C, strain IRE1, hits give low values"}, "[3]": {"settings": "locus YJL095W, strain BCK1, hits give low values"}, "[4]": {"settings": "locus YJR066W, strain TOR1, hits give low values"}, "[5]": {"settings": "locus YLR113W, strain HOG1, hits give low values"}, "[6]": {"settings": "locus YNL183C, strain NPR1, hits give low values"}, "[7]": {"settings": "locus YOR231W, strain MKK1, hits give low values"}, "[8]": {"settings": "locus YPL256C, strain CLN2, hits give low values"}}, "note": "The campaign covered roughly 5,500 compounds. About 2,000 (36%) were called active. Not shown: some 18% with an inconclusive outcome. Some of the results follow. Unmarked numbers belong to inactive results. Rule as the data show it: active = normalized growth mostly below about 0.91 (no sharp cut-off); inconclusive = no clear call, values can overlap the other calls; inactive = mostly above about 0.92."}
{"smiles": "C[N+]1(C)CCc2cc3c(cc2[C@H]1C1OC(=O)c2c1ccc1c2OCO1)OCO3", "note": "(stereo partly drawn)", "values": [{"measurement": "normalized growth", "setting": "locus YAL021C, strain ccr4, hits give low values", "value": 0.981}, {"measurement": "normalized growth", "setting": "locus YAL026C, strain drs2, hits give low values", "value": 0.987}, {"measurement": "normalized growth", "setting": "locus YAL030W, strain snc1, hits give low values", "value": 0.999}, {"measurement": "normalized growth", "setting": "locus YBL061C, strain skt5, hits give low values", "value": 1}, {"measurement": "normalized growth", "setting": "locus YBR009C, strain hhf1, hits give low values", "value": 0.992}, {"measurement": "normalized growth", "setting": "locus YBR023C, strain chs3, hits give low values", "value": 1.01}, {"measurement": "normalized growth", "setting": "locus YBR171W, strain sec66, hits give low values", "value": 1}, {"measurement": "normalized growth", "setting": "locus YBR231C, strain swc5, hits give low values", "value": 1.01}, {"measurement": "normalized growth", "setting": "locus YBR279W, strain paf1, hits give low values", "value": 0.997}, {"measurement": "normalized growth", "setting": "locus YCL011C, strain gbp2, hits give low values", "value": 0.999}, {"measurement": "normalized growth", "setting": "locus YCL016C, strain dcc1, hits give low values", "value": 0.991}, {"measurement": "normalized growth", "setting": "locus YCL061C, strain MRC1, hits give low values", "value": 0.994}, {"measurement": "normalized growth", "setting": "locus YCL069W, strain vba3, hits give low values", "value": 0.999}, {"measurement": "normalized growth", "setting": "locus YCR088W, strain abp1, hits give low values", "value": 0.997}, {"measurement": "normalized growth", "setting": "locus YDL005C, strain med2, hits give low values", "value": 1}, {"measurement": "normalized growth", "setting": "locus YDL040C, strain nat1, hits give low values", "value": 0.996}, {"measurement": "normalized growth", "setting": "locus YDR001C, strain nth1, hits give low values", "value": 0.983}, {"measurement": "normalized growth", "setting": "locus YDR069C, strain doa4, hits give low values", "value": 1.02}, {"measurement": "normalized growth", "setting": "locus YDR137W, strain rgp1, hits give low values", "value": 0.996}, {"measurement": "normalized growth", "setting": "locus YDR159W, strain sac3, hits give low values", "value": 1.07}, {"measurement": "normalized growth", "setting": "locus YDR195W, strain ref2", "value": 0.989}, {"measurement": "normalized growth", "setting": "locus YDR297W, strain sur2, hits give low values", "value": 1.01}, {"measurement": "normalized growth", "setting": "locus YDR334W, strain swr1, hits give low values", "value": 0.986}, {"measurement": "normalized growth", "setting": "locus YDR335W, strain msn5, hits give low values", "value": 0.996}, {"measurement": "normalized growth", "setting": "locus YDR392W, strain spt3, hits give low values", "value": 0.982}, {"measurement": "normalized growth", "setting": "locus YEL003W, strain gim4, hits give low values", "value": 1}, {"measurement": "normalized growth", "setting": "locus YEL037C, strain rad23, hits give low values", "value": 0.99}, {"measurement": "normalized growth", "setting": "locus YEL061C, strain CIN8 (second series), hits give low values", "value": 0.99}, {"measurement": "normalized growth", "setting": "locus YER015W, strain faa2, hits give low values", "value": 0.992}, {"measurement": "normalized growth", "setting": "locus YER016W, strain bim1, hits give low values", "value": 1}, {"measurement": "normalized growth", "setting": "locus YER111C, strain swi4, hits give low values", "value": 1.01}, {"measurement": "normalized growth", "setting": "locus YER155C, strain BEM2 (second series), hits give low values", "value": 1}, {"measurement": "normalized growth", "setting": "locus YFR010W, strain ubp6, hits give low values", "value": 0.989}, {"measurement": "normalized growth", "setting": "locus YGL167C, strain pmr1, hits give low values", "value": 0.998}, {"measurement": "normalized growth", "setting": "locus YGL173C, strain kem1, hits give low values", "value": 1.01}, {"measurement": "normalized growth", "setting": "locus YGL227W, strain vid30, hits give low values", "value": 1}, {"measurement": "normalized growth", "setting": "locus YGL240W, strain doc1, hits give low values", "value": 1.01}, {"measurement": "normalized growth", "setting": "locus YGL253W, strain hxk2, hits give low values", "value": 0.995}, {"measurement": "normalized growth", "setting": "locus YHR013C, strain ard1, hits give low values", "value": 0.957}, {"measurement": "normalized growth", "setting": "locus YHR027C, strain rpn1, hits give low values", "value": 0.992}, {"measurement": "normalized growth", "setting": "[1]", "value": 1.06}, {"measurement": "normalized growth", "setting": "[2]", "value": 1.06}, {"measurement": "normalized growth", "setting": "locus YHR142W, strain chs7, hits give low values", "value": 0.981}, {"measurement": "normalized growth", "setting": "locus YJL092W, strain hpr5, hits give low values", "value": 0.995}, {"measurement": "normalized growth", "setting": "locus YJL095W, strain BCK1 (second series), hits give low values", "value": 0.994}, {"measurement": "normalized growth", "setting": "[3]", "value": 1.06}, {"measurement": "normalized growth", "setting": "locus YJL115W, strain asf1, hits give low values", "value": 0.978}, {"measurement": "normalized growth", "setting": "locus YJL129C, strain trk1, hits give low values", "value": 1}, {"measurement": "normalized growth", "setting": "locus YJL154C, strain vps35, hits give low values", "value": 0.991}, {"measurement": "normalized growth", "setting": "locus YJL164C, strain tpk1, hits give low values", "value": 0.98}, {"measurement": "normalized growth", "setting": "locus YJL166W, strain qcr8, hits give low values", "value": 1}, {"measurement": "normalized growth", "setting": "locus YJL187C, strain SWE1, hits give low values", "value": 1.02}, {"measurement": "normalized growth", "setting": "[4]", "value": 0.973}, {"measurement": "normalized growth", "setting": "locus YKL160W, strain elf1, hits give low values", "value": 0.989}, {"measurement": "normalized growth", "setting": "locus YKR026C, strain gcn3, hits give low values", "value": 0.991}, {"measurement": "normalized growth", "setting": "locus YKR091W, strain srl3, hits give low values", "value": 0.988}, {"measurement": "normalized growth", "setting": "locus YLL001W, strain dnm1, hits give low values", "value": 0.97}, {"measurement": "normalized growth", "setting": "locus YLL026W, hits give low values", "value": 1}, {"measurement": "normalized growth", "setting": "locus YLL041C, strain sdh2, hits give low values", "value": 0.993}, {"measurement": "normalized growth", "setting": "locus YLR027C, strain aat2, hits give low values", "value": 1.01}, {"measurement": "normalized growth", "setting": "[5]", "value": 1.03}, {"measurement": "normalized growth", "setting": "locus YLR221C, strain rsa3, hits give low values", "value": 1.03}, {"measurement": "normalized growth", "setting": "locus YLR258W, strain gsy2, hits give low values", "value": 1.01}, {"measurement": "normalized growth", "setting": "locus YLR262C, strain YPT6 (second series), hits give low values", "value": 0.995}, {"measurement": "normalized growth", "setting": "locus YLR320W, strain mms22, hits give low values", "value": 1.03}, {"measurement": "normalized growth", "setting": "locus YLR342W, strain FKS1, hits give low values", "value": 0.996}, {"measurement": "normalized growth", "setting": "locus YLR357W, strain rsc2, hits give low values", "value": 0.956}, {"measurement": "normalized growth", "setting": "locus YLR370C, strain arc18, hits give low values", "value": 1.01}, {"measurement": "normalized growth", "setting": "locus YLR384C, strain iki3, hits give low values", "value": 0.999}, {"measurement": "normalized growth", "setting": "locus YML120C, strain ndi1, hits give low values", "value": 0.991}, {"measurement": "normalized growth", "setting": "locus YMR058W, strain fet3, hits give low values", "value": 0.986}, {"measurement": "normalized growth", "setting": "locus YMR125W, strain sto1, hits give low values", "value": 0.97}, {"measurement": "normalized growth", "setting": "locus YMR129W, hits give low values", "value": 1}, {"measurement": "normalized growth", "setting": "locus YMR205C, strain PFK2, hits give low values", "value": 0.971}, {"measurement": "normalized growth", "setting": "locus YMR231W, strain pep5, hits give low values", "value": 0.983}, {"measurement": "normalized growth", "setting": "locus YNL071W, strain lat1, hits give low values", "value": 0.997}, {"measurement": "normalized growth", "setting": "[6]", "value": 0.974}, {"measurement": "normalized growth", "setting": "locus YNL209W, strain ssb2, hits give low values", "value": 1}, {"measurement": "normalized growth", "setting": "locus YNL248C, strain rpa49, hits give low values", "value": 0.959}, {"measurement": "normalized growth", "setting": "locus YNL322C, strain KRE1 (second series), hits give low values", "value": 1}, {"measurement": "normalized growth", "setting": "locus YNR049C, strain mso1, hits give low values", "value": 1.01}, {"measurement": "normalized growth", "setting": "locus YOR001W, strain rrp6, hits give low values", "value": 1.01}, {"measurement": "normalized growth", "setting": "locus YOR070C, strain gyp1, hits give low values", "value": 1.02}, {"measurement": "normalized growth", "setting": "locus YOR080W, strain dia2, hits give low values", "value": 1.01}, {"measurement": "normalized growth", "setting": "locus YOR083W, strain WHI5, hits give low values", "value": 0.997}, {"measurement": "normalized growth", "setting": "locus YOR106W, strain vam3, hits give low values", "value": 0.963}, {"measurement": "normalized growth", "setting": "[7]", "value": 1.03}, {"measurement": "normalized growth", "setting": "locus YOR265W, strain rbl2, hits give low values", "value": 1.01}, {"measurement": "normalized growth", "setting": "locus YOR270C, strain vph1, hits give low values", "value": 0.967}, {"measurement": "normalized growth", "setting": "locus YOR290C, strain snf2, hits give low values", "value": 0.95}, {"measurement": "normalized growth", "setting": "locus YPL051W, strain arl3, hits give low values", "value": 1.04}, {"measurement": "normalized growth", "setting": "locus YPL078C, strain atp4, hits give low values", "value": 0.965}, {"measurement": "normalized growth", "setting": "locus YPL106C, strain sse1, hits give low values", "value": 0.999}, {"measurement": "normalized growth", "setting": "locus YPL240C, strain hsp82, hits give low values", "value": 1.01}, {"measurement": "normalized growth", "setting": "[8]", "value": 1.03}]}
{"smiles": "CC(C)N=c1cc2n(-c3ccc(Cl)cc3)c3ccccc3nc-2cc1Nc1ccc(Cl)cc1", "values": [{"measurement": "normalized growth", "setting": "[1]", "value": 0.929}, {"measurement": "normalized growth", "setting": "[2]", "value": "0.812 (active)"}, {"measurement": "normalized growth", "setting": "[3]", "value": "0.869 (active)"}, {"measurement": "normalized growth", "setting": "[4]", "value": 0.948}, {"measurement": "normalized growth", "setting": "[5]", "value": "0.807 (active)"}, {"measurement": "normalized growth", "setting": "[6]", "value": 0.9}, {"measurement": "normalized growth", "setting": "[7]", "value": "0.831 (active)"}, {"measurement": "normalized growth", "setting": "[8]", "value": "0.818 (active)"}]}
